# Measurements: the supplement of paper PMC12494721
# Where a name gives a salt, the structure may show the parent alone.
# Test system: Escherichia coli IAI1
# Test: fold change of Cadaverine concentration vs plate DMSO controls (fold change (ratio)); higher = more amine produced, active = hit call of the paper (significant change in both replicates, either direction)
# Details: incubation time: 27 h, anaerobic, 37 °C;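 for the amine columns active = adjusted P below 0.05 in both replicates with a change the same way and a mean fold change under 0.8 or over 1.25; inactive = the rest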
# Procedure, shortened: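 Each value is the fold change relative to DMSO-only wells on the same plate. Four gut bacterial strains were grown anaerobically in mGAM at 37 °C for 27 h in 80 µL wells, starting at OD 0.1 before a 1:1 dilution, with compounds at 20 µM final (sweeteners 50 µM). Whole cultures were extracted with cold acetonitrile/methanol containing 0.1% formic acid, centrifuged, and amines were quantified by LC–triple-quadrupole MS (dynamic MRM) against external calibration curves with within-batch drift correction. Values are means of 2 biological replicates.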
row,Structure (SMILES),fold change of Cadaverine concentration
1,CC(C)(C)NC[C@H](O)c1ccc(O)c(CO)c1 [Levalbuterol hydrochloride] (20 µM),0.974 (inactive)
2,C[N+]1(CCCCC[N+]2(C)CCCC2)CCCC1 [Pentolinium bitartrate] (20 µM),0.966 (inactive)
3,O=C1c2cccc(O)c2C(=O)c2c(O)cccc21 [Danthron] (20 µM),1 (inactive)
4,O=C(N/N=C/c1ccc([N+](=O)[O-])o1)c1ccc(O)cc1 [Nifuroxazide] (20 µM),1.58 (active)
5,COC(=O)Nc1nc2cc(Sc3ccccc3)ccc2[nH]1 [Fenbendazole] (20 µM),0.967 (inactive)
6,CN(C)CCOC(c1ccccc1)c1ccccc1.Cn1c(=O)c2[nH]c(Cl)nc2n(C)c1=O [Dimenhydrinate] (20 µM),0.985 (inactive)
7,CCc1ccc(C(=O)C(C)CN2CCCCC2)cc1 (centres undefined) [Eperisone Hydrochloride] (20 µM),0.992 (inactive)
8,CC12CC3CC(C)(C1)CC(N)(C3)C2 [Memantine hydrochloride] (20 µM),0.995 (inactive)
9,COc1ccc2[nH]cc(CCNC(C)=O)c2c1 [Melatonin] (20 µM),0.999 (inactive)
10,CCC(=O)O[C@]1(C(=O)CCl)[C@@H](C)C[C@H]2[C@@H]3CCC4=CC(=O)C=C[C@]4(C)[C@@]3(F)[C@@H](O)C[C@@]21C [Clobetasol propionate] (20 µM),1.01 (inactive)
11,CC[C@@H](CO)NCCN[C@@H](CC)CO [Ethambutol dihydrochloride] (20 µM),0.954 (inactive)
12,CC(=O)CC(c1ccc([N+](=O)[O-])cc1)c1c(O)c2ccccc2oc1=O (centres undefined) [Acenocoumarol] (20 µM),1.01 (inactive)
13,CCOC1O[C@H]([C@@H](COCc2ccccc2)OCc2ccccc2)[C@H](OCc2ccccc2)[C@H]1O (some centres undefined) [Tribenoside] (20 µM),1.01 (inactive)
14,COc1ccc(C[C@@H]2c3cc(OC)c(OC)cc3CC[N@+]2(C)CCC(=O)OCCCCCOC(=O)CC[N@@+]2(C)CCc3cc(OC)c(OC)cc3[C@H]2Cc2ccc(OC)c(OC)c2)cc1OC [Cisatracurium besylate] (20 µM),0.944 (inactive)
15,O=C1CN2Cc3c(ccc(Cl)c3Cl)N=C2N1 [Anagrelide] (20 µM),1.16 (inactive)
16,Cc1c(C)c2c(c(C)c1O)CCC(C)(C(=O)O)O2 (centres undefined) [Trolox] (20 µM),0.986 (inactive)
17,COc1cc(C(=O)NCc2ccc(OCCN(C)C)cc2)cc(OC)c1OC [Trimethobenzamide hydrochloride] (20 µM),1.02 (inactive)
18,CC=CC(=O)N(CC)c1ccccc1C [Crotamiton] (20 µM),0.967 (inactive)
19,CCOC(=O)C1=C(C)NC(C)=C(C(=O)OCC)C1c1ccccc1/C=C/C(=O)OC(C)(C)C [Lacidipine] (20 µM),1.01 (inactive)
20,CCOC(=O)CC(=O)N1CCSC1COc1ccccc1OC (centres undefined) [Moguisteine] (20 µM),1 (inactive)
21,CC(=O)OCC(=O)NCCCOc1cccc(CN2CCCCC2)c1 [Roxatidine acetate hydrochloride] (20 µM),1.18 (inactive)
22,Clc1ccc(C(Cn2ccnc2)OCc2csc3c(Cl)cccc23)c(Cl)c1 (centres undefined) [Sertaconazole nitrate] (20 µM),0.973 (inactive)
23,CC[N+](C)(CC)CCOC(=O)C1c2ccccc2Oc2ccccc21 [Methantheline bromide] (20 µM),1.02 (inactive)
24,CN1[C@@H]2CC[C@H]1C[C@@H](OC(c1ccccc1)c1ccccc1)C2 [Benztropine mesylate] (20 µM),1.05 (inactive)
25,Nc1c(Br)cc(Br)cc1CN[C@H]1CC[C@H](O)CC1 [Ambroxol hydrochloride] (20 µM),1.01 (inactive)
26,COCCCC/C(=N\OCCN)c1ccc(C(F)(F)F)cc1 [Fluvoxamine maleate] (20 µM),0.985 (inactive)
27,Clc1ccc(COC(Cn2ccnc2)c2ccc(Cl)cc2Cl)c(Cl)c1 (centres undefined) [Miconazole] (20 µM),0.974 (inactive)
28,CCCCCCCCCCCCCCCC[N+](C)(C)CCN(Cc1ccc(OC)cc1)c1ncccn1 [Thonzonium bromide] (20 µM),0.984 (inactive)
29,CCCN(CCC)C(=O)C(CCC(=O)O)NC(=O)c1ccccc1 (centres undefined) [Proglumide] (20 µM),0.929 (inactive)
